This is an account of results in PubChem BioAssay AID868 (SRMLSC, 2007).

Structures are written as SMILES. The campaign covered roughly 190,000 compounds. About 3,500 (1.8%) were called active. Only a selection was taken, and actives are over-represented in it overall. Unmarked numbers belong to inactive results.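 How the source made its calls: active means inhibition above a set limit, 3 SD over mean compound inhibition (cut at about 8.4% in these data); inactive means the rest.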

A short description of this assay: RAM signaling blockers in budding yeast – dse1pr::URA3 reporter, 5-FOA selection, primary screen (AID 868).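 Further: 0% = DMSO-only wells with no growth and 100% = 10 µM 1-NA-PP1 full growth; inhibition rescues growth on 5-FOA so higher OD means more RAM inhibition.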 The conditions noted are these: S. cerevisiae dse1pr::URA3 reporter, 5-FOA growth OD615, 2 d; at 50 µM; stronger effect = higher value; analog-sensitive cbk1-as2 kinase mutant strain.
Take `O=C1OCC2=C1C(c1ccccc1)CC(=O)N2c1cccc(F)c1` (centres undefined): the inhibition is 0.77%.

Consider `Cc1cc(/C=C2/C(=N)N3C(=NC2=O)SN=C3S(C)(=O)=O)c(C)n1-c1ccccc1`, for which the inhibition was 4.35%.

Turning to `CC(/C=N/NC(=O)c1ccncc1)=C\c1ccco1`, the inhibition was 1.91%.

Take `Cc1ccc(C(C)NC(=O)Cn2nc(C)c([N+](=O)[O-])c2C)cc1` (centres undefined): the inhibition was 0.13%.

On to `O=C(COC(=O)/C=C/c1cn(-c2ccccc2)nc1-c1cccnc1)Nc1ccc(Cl)cc1Cl`, for which the inhibition was 2.97%.

With `CCOc1ccc(NC(=O)c2ccc(CSc3nnnn3C)cc2)cc1`, the inhibition was 2.05%.

With `CCC[C@@H]1C[C@@]1(CCC)[C@@H](NC(=O)c1ccccc1)c1ccc(C(=O)OC)cc1`, the inhibition was 9.65% (active).

`COc1ccc(O[C@H]2C=C[C@@H](c3ccccc3)O[C@@H]2CO/N=C/C[C@@H]2C=C[C@H](OC(C)=O)[C@@H](COC(C)=O)O2)cc1`: the inhibition was 13.9% (active).

On to `O=C(O)/C=C/c1cn(Cc2ccccc2)nc1-c1cccs1`, for which the inhibition is 4%.

For the molecule `C=CCn1c(SCn2nnc3ccccc3c2=O)nnc1-c1ccc(Cl)cc1`, the inhibition is 1.52%.

As to `Cc1cc(C)c(C(N)=O)c(Cl)n1`, the inhibition is -0.5%.

With `Cc1cccc(-n2cnc(C(=O)NNC(=S)Nc3ccccc3)c2)n1`, the inhibition is 1.6%.

For the molecule `Cc1cccc(C(=O)N2CCC(c3nc4ccccc4s3)CC2)c1`, the inhibition is 0.14%.

As to `N/C(Cc1ccc([N+](=O)[O-])cc1)=N\OC(=O)COc1ccc2ccccc2c1`, the inhibition is 12% (active).

As for `CCOC(=O)C1CCCN(C(=O)/C=C/c2ccc(OC)cc2)C1` (centres undefined), the inhibition is 0.37%.

Regarding `Cc1onc(C(=O)NN)c1C(=O)N1CCN(C(c2ccccc2)c2ccccc2)CC1`, the inhibition is 0.14%.

For the molecule `COC(=O)CCSc1nccn1Cc1ccccc1`, the inhibition is 3.09%.

For the molecule `Cc1ccn(CC(=O)N2N=C(C(F)F)CC2(O)C(F)F)n1` (centres undefined), the inhibition is 0.78%.

Take `COc1cc(NC(=O)COC(=O)CSc2ccc3ccccc3c2)c(C)cc1[N+](=O)[O-]`: the inhibition was 2.2%.

As for `CC(NC(=O)COC(=O)c1ccc(Cl)cc1O)c1ccc(F)cc1` (centres undefined), the inhibition is 3.6%.

As for `CNS(=O)(=O)c1ccc(NC(=O)C2CC(=O)N(c3ccc(Cl)cc3)C2)cc1` (centres undefined), the inhibition was 4.28%.

Take `COc1cc(/C=C/C(=O)O)cc(S(=O)(=O)Nc2ccccc2SC)c1OC`: the inhibition was 5.01%.

`Cc1ccc(NC(=O)c2cccnc2C(=O)Nc2ccc(C)cc2)cc1`: the inhibition is 2.98%.

Take `CC(=O)N1CCN(c2cccc(C)c2C)CC1`: the inhibition was 2.09%.

As to `CCOCCCNCc1cc(Br)ccc1OCC`, the inhibition is 1.92%.

For the molecule `O=C(CCCN1C(=O)/C(=C\c2ccco2)SC1=S)Nc1cccc2ccccc12`, the inhibition was 4.94%.

As for `Cc1nccn1CCCNC(=O)CC1C(=O)NCCN1Cc1ccc(Cl)c(F)c1` (centres undefined), the inhibition is -1.07%.

In the case of `O=C(NCc1ccccc1)C1=C[C@@H](C2CCCCC2)C[C@@H](OCc2ccc(CO)cc2)O1`, the inhibition was 16.7% (active).

For the molecule `C/C(=N\NC(=O)NC1CCCCC1)c1ccc(OC(F)F)cc1OC(F)F`, the inhibition was 0.62%.

For the molecule `O=C(Oc1cccc(O)c1)C1CCCCC1`, the inhibition was -0.74%.

In the case of `Cc1cc2c(c(=O)n1Cc1ccco1)C(c1ccccc1)C(C#N)=C(N)O2` (centres undefined), the inhibition is 2.82%.

With `C/C(=N\Nc1nc(N2CCOCC2)nc(N2CCOCC2)n1)c1ccc([N+](=O)[O-])cc1`, the inhibition was 1.78%.

Take `CCOc1ccc(/C=N/Nc2nncc(-c3ccccc3)n2)cc1OC`: the inhibition is -0.12%.

Turning to `CCc1nnc(NC(=O)c2cccs2)s1`, the inhibition is 1.49%.

Consider `CN(C)CCSc1nc(N)c2c3c(sc2n1)COC(C)(C)C3`, for which the inhibition is 0.35%.

Consider `Cc1ccccc1C(=O)OC1OC(=O)C(Cl)=C1Nc1ccccc1` (centres undefined), for which the inhibition is 6.67%.

As for `COc1cccc(NC(=O)CC2C(=O)NCCN2C(=S)Nc2ccc(F)cc2)c1` (centres undefined), the inhibition was 4.21%.

On to `COc1ccccc1Cc1nc(-c2ccc(C)cc2)no1`, for which the inhibition is 0%.

With `COc1cccc(-c2nc3cc(C)ccc3o2)c1`, the inhibition was 2.42%.

Consider `CC1CCCCC1NC(=O)COC(=O)Cc1ccc(Br)cc1` (centres undefined), for which the inhibition was 1.96%.

As to `Nc1ccccc1SCc1cc([N+](=O)[O-])cc2c1OCOC2`, the inhibition was 0.13%.

On to `CCCn1c(=O)c2c(C(F)(F)F)cc(-c3cccs3)nc2n(CCC)c1=O`, for which the inhibition is 2.68%.

As to `COC(=O)N/N=C/c1ccc(/C=N/NC(=O)OC)cc1`, the inhibition was 1.05%.

Turning to `CCc1nc(Nc2ccc3nccnc3c2)c2oc3ccccc3c2n1`, the inhibition is 12.5% (active).

Turning to `O=C(c1cccc2ccccc12)N1CCN(c2ccccc2F)CC1`, the inhibition was -0.35%.

In the case of `O=c1cnnc(Nc2ccccc2F)[nH]1`, the inhibition is 0.79%.

In the case of `OCCC1CN(Cc2ccccc2-c2ccco2)CCN1Cc1ccsc1` (centres undefined), the inhibition is 0.13%.

With `Cc1ccc(S(=O)(=O)N2CCOCC2)cc1C(=O)OC1CCCCC1=O` (centres undefined), the inhibition is 0.38%.

`COc1ccc(-c2nc3cc([N+](=O)[O-])ccc3o2)cc1OC`: the inhibition was 1.49%.

On to `Cc1c(CN2CCC(C)CC2)c(=O)n(-c2ccccc2)n1C`, for which the inhibition was 0.66%.

As for `CC(C)CNC(=O)COC(=O)c1ccccc1OCC(=O)Nc1ccc(Br)cc1`, the inhibition is 1.56%.

For `Cc1cc(C)cc(NS(=O)(=O)c2ccc(Oc3ncc(C(F)(F)F)cc3Cl)cc2)c1`, the inhibition is 10.7% (active).

As for `Cc1nc2c(C(=O)NCc3cccs3)cnn2c(C)c1Cc1ccc(F)cc1`, the inhibition was 1.27%.

In the case of `CC1=C(C)CC(C(=O)NC(C)CCc2ccccc2)C(C(=O)O)C1` (centres undefined), the inhibition is 0.85%.

Take `Cn1c2ccccc2c(=O)c2c(O)cccc21`: the inhibition is 11.3% (active).

As to `N/C(=N\OC(=O)CCCC(=O)O)c1ncc(C(F)(F)F)cc1Cl`, the inhibition is 1.61%.

In the case of `O=C(COc1cccc2ccccc12)Nc1cc(S(=O)(=O)N2CCOCC2)ccc1N1CCOCC1`, the inhibition was 3.39%.

As to `Cc1cc(C)cc(NC(=O)CSCc2cnn(-c3ccccc3)c2-n2cccc2)c1`, the inhibition was 13.3% (active).

With `COc1ccc(/C=C2\SC(=S)N(CC(=O)NNC(=O)c3ccncc3)C2=O)cc1`, the inhibition is 4.19%.

For `CC1CCN(C2=NC(=O)/C(=C/c3cn[nH]c3-c3ccccc3)S2)CC1`, the inhibition was 9.65% (active).

Turning to `Cc1ccc(C(=O)c2c(NC(=O)c3ccncc3)sc3c2CCCC3)cc1`, the inhibition was 1.55%.

For `Cc1ccc(Cl)cc1NC(=O)COC(=O)C1CCCCC1`, the inhibition was 1.91%.

As to `CCN1CCN(C(=O)c2ccc(CN(c3ccc(C)c(C)c3)S(C)(=O)=O)cc2)CC1`, the inhibition is 0.38%.

In the case of `Cc1cccc(N2C(=O)CC(SC(N)=Nc3ccccc3)C2=O)c1` (centres undefined), the inhibition was 5.62%.

Turning to `CSCc1ccc(C(=O)Nc2cc(C)cc(C)c2)cc1`, the inhibition is 10.7% (active).

As for `CC1=C(C(=O)OCc2ccccc2)C(c2ccc(C(F)(F)F)cc2)NC(=O)N1CCCCCC(=O)O` (centres undefined), the inhibition is 7.19%.

`COc1cc(NC(=O)N2CCOCC2)cc(OC)c1`: the inhibition was 0.39%.

As to `CCOc1c(Cl)cc(/C=N/O)cc1OC`, the inhibition was 2.16%.

For the molecule `COc1cc(/C=C2/C(=O)ON=C2C)ccc1OCc1ccccc1F`, the inhibition is 11.4% (active).

`Cc1ccc(CCC(=O)Nc2ncc(Cc3cc(Cl)ccc3Cl)s2)o1`: the inhibition was 14% (active).

`O=C(O)CCC(=O)N(Cc1ccco1)c1nc(-c2ccccc2)cs1`: the inhibition was 3.13%.

Turning to `COc1ccc(C(=O)Oc2cc(/C=N/NS(=O)(=O)c3ccc(C)cc3)ccc2OC)cc1`, the inhibition is 5.34%.

In the case of `O=C1/C(=C/c2cccs2)CCC1C1CCCC1` (centres undefined), the inhibition is 2.26%.

As to `Cc1ccc(C(=O)NC(=S)NCc2cccnc2)cc1`, the inhibition is 5.38%.

For the molecule `CNc1[nH]ncc1[N+](=O)[O-]`, the inhibition was 0.14%.

For `COCCNC(=O)/C(C#N)=C/c1nc(N(C)C)n(-c2ccc(F)cc2)c1Cl`, the inhibition was 0.24%.

As to `COC(=O)C1=C(C(=O)OC)C(c2cc([N+](=O)[O-])ccc2O)c2sc(=O)[nH]c2S1` (centres undefined), the inhibition is -0.84%.

In the case of `COc1ccc(N2CCN(C(=O)/C(C#N)=C/c3ccccc3)CC2)cc1`, the inhibition was 8.69% (active).

As to `Fc1cccc2ncnc(OCc3ccccc3)c12`, the inhibition is 3.63%.

For the molecule `S=C(NCc1ccc(Cl)cc1)NC1CCCCC1`, the inhibition was 10.9% (active).

`Cc1c(Nc2cc(N3CCCC(C)C3)c3nonc3c2[N+](=O)[O-])c(=O)n(-c2ccccc2)n1C` (centres undefined): the inhibition was 8.7% (active).

With `O=c1c(Cl)c(NCc2ccc(F)cc2Cl)cnn1C12CC3CC(CC(C3)C1)C2`, the inhibition is 6.9%.

For `COc1cccc(OC)c1C(=O)Nc1ccc(N2CCCCC2)cc1`, the inhibition was 0.91%.

As for `CCCC(=O)OCC(=O)Nc1cc(Cl)ccc1[N+](=O)[O-]`, the inhibition was 0.82%.

On to `CCc1nnc(NS(=O)(=O)c2ccc(NC(=S)NC(=O)c3cccs3)cc2)s1`, for which the inhibition is 4.73%.

With `Cc1sc2c(c1C)c(=O)n(-c1ccccc1)c(=O)n2CC(=O)NCC1CCCO1` (centres undefined), the inhibition is 1.92%.

Take `COC(=O)c1ccc(NC(=O)c2ccco2)cc1`: the inhibition is 0.13%.

For the molecule `CCN(CC(=O)NC(=O)NCc1ccccc1)Cc1nc2ccccc2c(=O)[nH]1`, the inhibition was 0.8%.

Regarding `O=C(c1cc2c(s1)CCC2)N1CCN(c2ccccc2)CC1`, the inhibition was 4.37%.

`Cc1ccc2[nH]cc(CCCN3C(=O)c4ccccc4C3=O)c2c1`: the inhibition was 8.46% (active).

For the molecule `O=C(NNC(=O)c1cc2c(s1)CCCC2)c1ccccc1`, the inhibition is 9.1% (active).

Turning to `CCN(CC)C(=O)C(=O)Nc1cccc(Br)c1`, the inhibition is 1.63%.

Consider `Cc1ccc(CN2CCN(Cc3ccc4ncccc4c3)CC2CCO)cc1` (centres undefined), for which the inhibition was 0.13%.

For the molecule `COc1ccc2c(CC(=O)OCC(=O)Nc3ccccc3[N+](=O)[O-])coc2c1`, the inhibition was 10% (active).

For the molecule `O=C1CCCC2=C1C(c1ccccc1)n1c(s/c(=C/c3cccc(F)c3)c1=O)=N2` (centres undefined), the inhibition was 3.98%.

Regarding `Cc1ccc(C2C3=C(Nc4[nH]n(-c5ccccc5)c(=O)c42)c2ccccc2C3=O)cc1` (centres undefined), the inhibition is 4.88%.

Turning to `COc1ccc(C2OCC3(CO2)SC(=O)NC3=O)cc1OC` (centres undefined), the inhibition was 0.64%.

Consider `Cc1cccc(-n2c(SCC(=O)Nc3cccc(S(=O)(=O)NC4=NCCCCC4)c3)nc3ccccc3c2=O)c1C`, for which the inhibition was 11.7% (active).

For the molecule `O=C(COC(=O)c1cc2c(s1)CCCC2)NCc1ccccc1Cl`, the inhibition is 4.18%.

What is called inhibition is the relative decrease from the control value, in per cent.
